Pf growth 48h – P. falciparum growth inhibition at 48 hours (one generation). P. falciparum luciferase growth in erythrocytes, 48 h. Potency, µM (series often up to 28.7 µM), for the others: top-dose activity change, negative = inhibition, hits mostly inhibitors. actives 5.9% (n = 310,000); note: potency is the fitted concentration of half-maximal effect; % is set by controls: 0 for no effect and ±100 for the full control effect
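First compound was added to culture medium, then infected red cells at 0.1% parasitemia and 2% hematocrit (final). After incubation at 37 C under 5% CO2, luciferase detection reagent was dispensed and light output recorded.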
Pf growth 96h – P. falciparum growth inhibition at 96 hours | P. falciparum luciferase reporter growth, 96 h | Potency, µM (doses to about 28.7 µM), inactives show at the top dose activity change, negative = inhibition, usual class: inhibitors | actives 6.9% (n = 320,000) | AID 504834; note: potency is the fitted concentration of half-maximal effect; % is set by controls: 0 for no effect and ±100 for the full control effect
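Luminescence readout: decreased luciferase signal marks inhibited growth of reporter-expressing P. falciparum in infected red cells (2% hematocrit, 0.05% parasitemia final), exposed to compound two generations (96 h, 37 C, 5% CO2).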
CHX counter – affects cycloheximide protein synthesis inhibition readout, counter-screen | cell reporter, cycloheximide protein synthesis inhibition counterscreen | max response, % | actives 12% (n = 300,000); in the data active = max response mostly above about 13%, no sharp cut-off; inactive = mostly below about 14%; note: read at 38.3 µM for the half of the compounds with a filed dose; 0% is about no effect
Shiga inhibitor – blocks Shiga toxin action in Vero cells; actives 9.2% (n = 290,000); Vero cells, Shiga toxin protein synthesis inhibition reporter; AID 2315; inhibition, % at 38.7 µM; in the data active = inhibition mostly above about 28%, no sharp cut-off; inactive = mostly below about 43%; note: 0% is about no effect
LmPK inhibitor – inhibitors of Leishmania mexicana pyruvate kinase; Q27686; purified LmPK, Kinase-Glo ATP luminescence, 1 h; Potency, µM (highest dose often 57.5 µM), for the others: at the highest dose activity change, negative = inhibition, hits mostly inhibitors; actives 0.37% (n = 290,000); note: potency is the fitted concentration of half-maximal effect; % is set by controls: 0 for no effect and ±100 for the full control effect
Target sequence (Q27686 whole entry, looked up): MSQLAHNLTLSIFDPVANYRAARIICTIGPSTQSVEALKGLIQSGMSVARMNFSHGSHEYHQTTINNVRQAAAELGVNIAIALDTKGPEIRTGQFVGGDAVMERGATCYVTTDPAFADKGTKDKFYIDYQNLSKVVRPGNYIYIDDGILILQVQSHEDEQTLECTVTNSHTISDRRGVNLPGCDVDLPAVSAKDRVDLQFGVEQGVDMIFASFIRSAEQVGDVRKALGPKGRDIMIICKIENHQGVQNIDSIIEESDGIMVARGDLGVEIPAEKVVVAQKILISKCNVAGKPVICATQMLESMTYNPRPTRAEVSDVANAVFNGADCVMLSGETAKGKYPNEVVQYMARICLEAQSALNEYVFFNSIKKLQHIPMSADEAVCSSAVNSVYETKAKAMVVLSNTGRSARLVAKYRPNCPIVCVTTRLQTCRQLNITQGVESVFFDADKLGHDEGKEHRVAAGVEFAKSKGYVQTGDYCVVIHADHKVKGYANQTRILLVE
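In 50 mM imidazole pH 7.2 with 7 mM MgCl2, LmPK (0.1 nM) turned over PEP (0.5 mM) and ADP (0.1 mM) for 1 h at room temperature. Luciferase read-out of ATP.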
Numbers without * were called inactive; ? = inconclusive; . = no result shown; + = active, no number; ! = not active in a repeat; [ ] = dose if it differs, or a comment. Most compounds without a hit are left out; they make up all but 22% or so of the library. Unless noted, calls come from the whole dose curve; as a rule, active = well fitted inhibition curve with a large enough effect; inconclusive = small, poorly fitted or top-dose-only effect, or another doubt; inactive = no such curve, though single readings can be large or run the other way.

SMILES	Pf growth 48h	Pf growth 96h	CHX counter	Shiga inhibitor	LmPK inhibitor
C/C(=N\NC(=O)c1cccc2ccccc12)c1ccccn1	?	2.08µM*	-1.5	-4.5	1.4%
O=C(O)CC1Sc2nnc(COc3ccc(Cl)cc3)n2N=C1c1ccccc1 (stereo not drawn)	11.1%	-1.5%	-5.0	-6.6	5.2%
Cc1nc(C)c(-c2csc(Nc3ccc(O)c(C(=O)O)c3)n2)s1	-5.7%	?	-0.9	9.0	0.3%
CCOC(=O)c1c(C)n(C)c2ccc(OCC(O)Cn3nc(C)cc3C)cc12 (stereo not drawn)	?	.	0.3	-15.8	-0.6%
CC1(C)CNc2cc([N+](=O)[O-])ccc2S1	?	-29.3%	39.3*	58.1*	-1.8%
CC(C)CC[n+]1ccccc1/C=C/c1ccc(N(C)C)cc1	0.928µM*	-10.1%	6.1	-1.6	-5.0%
CN(CCOc1ccc(Cl)cc1)C(=O)CN1C(=O)NC2(CCCCC2)C1=O	?	6.2%	.	.	.
O=[N+]([O-])c1ccc(Cl)c(S(=O)(=O)N2CCCCCC2)c1	-19.3%	10.4µM*	-1.1	-2.5	5.4%
COc1ccc(CCNC(=O)C2=COCCO2)cc1	69.6%	90.4%	24.4*	65.7*	-0.2%
Cc1[nH]c2c(ccc3cccnc32)c1C	17.9%	18.7%	17.1*	41.5*	-0.9%
O=C(CSc1nc(-c2ccccc2)cc(=O)[nH]1)N1CCc2ccccc21	?	.	-1.3	-14.0	4.1%
O=C(NCCSc1c[nH]c2ccccc12)c1ccc(Br)o1	-6.5%	2.08µM*	-2.0	-14.3	1.9%
CCCn1c(N)c(Sc2ccccc2[N+](=O)[O-])c(=O)n(CCC)c1=O	?	?	-3.5	-2.9	6.6%
O=C(NC(=O)c1c(F)cccc1F)Nc1ccccc1SC(F)F	-13.7%	4.2%	11.0*	27.6	-2.1%
CCN1CCN(c2cc(C)c3cc(NC(=S)N4CCC5(CC4)OCCO5)ccc3n2)CC1	?	?	4.4	-24.6	-3.5%
CCc1ccc(OCC(=O)NCc2ccco2)c(Br)c1	61.4%	.	40.2*	106.5*	-0.7%
Cc1[nH]c(=S)[nH]c(=O)c1Cc1ccccc1	27.7%	13.1µM*	0.5	3.4	-4.1%
O=[N+]([O-])c1cc(Cl)c(Cl)cc1Cl	23.5%	?	.	.	.
C/C(=N\NC(=O)c1ccccc1Cl)c1ccccn1	1.65µM*	-4.9%	28.3*	85.0*	0.6%
CC(C)=CCN1CCN(Cc2cc(F)ccc2-n2nc(C)cc2C)CC1CCO (stereo not drawn)	10.8%	?	-3.0	-3.5	2.3%
CC(C)c1ccc(NC(=O)/C(C#N)=C/c2ccncc2)cc1	29.4%	?	25.7*	17.6*	-12.7%
O=C(COc1ccc(Cl)cc1)OCc1csc(Nc2ccccc2)n1	-9.5%	?	9.8	17.7	2.1%
CC(C)CC(NC(=O)C(NC(=O)C1OC2OC(C)(C)OC2C2OC(C)(C)OC12)C(C)C)C(=O)O (stereo not drawn)	-4.0%	5.0%	-2.1	-6.1	-4.4%
NC(=S)Nc1ccc(Oc2ccc(NC(N)=S)cc2)cc1	1.0%	?	-3.4	-15.7	0.7%
COc1ccc(-c2nc(Cc3ccc(Cl)cc3)no2)cc1OC	6.5%	.	-1.9	-5.5	8.0%
SMILES	Pf growth 48h	Pf growth 96h	CHX counter	Shiga inhibitor	LmPK inhibitor
CCC(=O)Nc1cc(=O)[nH]c2nc(-c3ccc(Cl)cc3)nn12	0.262µM*	?	7.5	-3.8	-10.1%
CS(=O)(=O)N(CC(=O)Nc1ccccc1Br)Cc1ccccc1	-8.4%	-14.5%	-4.7	-8.3	-5.3%
COC(=O)[C@@]12CCCN1[C@H](c1ccc(-c3cccc(Cl)c3)cc1)[C@H]1C(=O)N(C)C(=O)[C@H]12	6.57µM*	13.1µM*	.	.	.
COc1ccc(-c2cc(C(=O)NCCN3CCOCC3)c3ccccc3n2)c(OC)c1	-26.2%	8.2%	1.1	18.8	4.9%
NC(=O)CCn1ccc2ccccc21	-9.0%	38.7%	-4.9	-6.7	2.5%[11.5 µM]
C=C(C)[C@H]1CN[C@H](C(=O)O)[C@H]1CC(=O)O	-7.6%	-12.7%	-5.2	47.0*!	.
COCCN(C(=O)Cc1cccs1)C(C(=O)NCc1ccc(OC)cc1)c1ccc(C)cc1 (stereo not drawn)	8.28µM*	5.86µM*	-0.7	-1.5	2.6%
Cc1ccc(S(=O)(=O)n2nc(OC(=O)c3c(-c4ccccc4Cl)noc3C)cc2N)cc1	11.3%	2.08µM*	-3.9	-1.6	6.2%
CN(C)c1nc(OCCNC(=O)COc2ccc(Cl)cc2Cl)nc(N(C)C)n1	.	?	7.7	50.8	-4.7%
CCOC(=O)c1ccc(NC(=O)N(CC)CC)cc1	110.4%	-10.0%	37.4*	62.2*	-3.8%
O=C(O)c1ccccc1OC(C(=O)Nc1cc(Cl)cc(Cl)c1)c1ccccc1 (stereo not drawn)	11.7µM*	?	1.3	18.7	-10.2%
CCN(CC)S(=O)(=O)c1cc(NC(=O)c2cc(-c3ccccn3)nc3ccccc23)ccc1C	9.28µM*	?	-2.2	-3.0	7.5%
COc1cccc(C(=O)N/N=C(\CC(C)C)c2ccccc2)c1	3.5%	-16.7%	21.7*	55.1*	6.0%
Cc1cccc(NC(=O)c2nc[nH]c2C(=O)N2CCc3ccccc3C2)c1	4.7%	?	.	.	.
C=CCN1C(=O)/C(=C2/C(=O)N(CC(=O)O)c3ccccc32)S/C1=N/c1nccs1	-6.8%	4.1%	1.7	-6.3	0.5%
CN(CC(=O)Nc1cccc(S(=O)(=O)NC2=NCCC2)c1)Cc1cccc(F)c1	-28.7%	?	.	.	.
O=C(CCCn1cncn1)N1CCCC(N2CCN(c3ccc(F)cc3)CC2)C1 (stereo not drawn)	-15.1%	?	-1.2	-27.8	-14.8%
CCOc1cc(C=O)ccc1OCc1cc(=O)n2cc(C)ccc2n1	7.5%	3.9%	-3.7	-12.6	-3.1%
CCCCNC(=S)NNC(=O)c1cc(C2CC2)nc2ccccc12	?	40.2%	-2.3	-8.6	4.7%
O=C(NC1CCCCC1)c1cc(S(=O)(=O)N2CCCC2)ccc1Cl	-12.8%	4.3%	-9.3	-5.9	-7.3%
COc1cc(-c2c(C#N)c(N)nc(SCc3ccncc3)c2C#N)cc(OC)c1OC	13.1µM*	?	1.5	-11.0	1.1%
COc1ccc(OCc2nnc(SCC(=O)N3C(C)CCCC3C)o2)cc1 (stereo not drawn)	?	?	-1.9	28.7	1.3%
O=C(COC(=O)c1ccccn1)Nc1cccnc1Cl	-24.0%	7.2%	.	.	.
O=C(O)c1ccc2c(c1)ncn2C1CCCCCC1	.	.	-4.6	18.2	-1.2%

Assay outcomes: PubChem BioAssay, National Center for Advancing Translational Sciences (NCATS)
